The source of these data is PubChem BioAssay (NCI).

Among the test systems are NCI-H23 lung; NCI-H226 lung; NCI-H322M lung; HOP-62 NSCLC; NCI-H460 lung; HOP-92 NSCLC; NCI-H522 lung; A549/ATCC NSCLC; 786-0 renal; COLO 205 colon.
Holding throughout (experiment): NCI-60 one-dose screen, 48 h (100 = growth as untreated, 0 = no growth, -100 = all killed)
Conditions in all cases: 10 µM unless noted

The structures appear in SMILES notation. Compounds without any hit were thinned out: in the full panel of roughly 83,000, 20% have a hit.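 The test compound was applied at a single concentration to cells in 96-well plates for 48 hours, and percent growth was recorded.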 A number with no mark means an inactive call. The source made the active and inactive calls. How the source made its calls: active means growth percent below 10; inactive means the rest.

On to `COC(=O)[C@@]1(O)C[C@H]2O[C@]1(C)n1c3ccccc3c3c4c(c5c6ccccc6n2c5c31)C(=O)NC4`, for which the growth in the experiment with NCI-H23 lung is -43% (active); in the experiment on NCI-H226 lung it was -63.1% (active); with NCI-H322M lung, -33.6% (active); in the experiment on HOP-62 NSCLC, -59.3% (active); with NCI-H460 lung, -72.8% (active); in the experiment on HOP-92 NSCLC, -44.3% (active). For the same compound, the growth was -59.2% (active) in the experiment on NCI-H522 lung, -39.7% (active) with A549/ATCC NSCLC, -89.5% (active) with 786-0 renal and -66.6% (active) with COLO 205 colon.

Take `O=C1C2C(C(=O)[N]1[Hg][c]1ccccc1)C1(Cl)C(Cl)=C(Cl)C2(Cl)C1(Cl)Cl` (stereo not given): the growth was -8.01% (active) in the experiment with NCI-H23 lung; 82.9% in the experiment with NCI-H226 lung; 45.1% in the experiment on NCI-H322M lung; 47.2% with HOP-62 NSCLC; -20.9% (active) with NCI-H460 lung; -84.5% (active) in the experiment with HOP-92 NSCLC. Further, the growth was -87.4% (active) with NCI-H522 lung, 78.7% with A549/ATCC NSCLC, 26% in the experiment on 786-0 renal and -96.5% (active) with COLO 205 colon.

Regarding `O=C(CC1(O)C(=O)N(Cc2ccccc2)c2ccc(Br)cc21)c1ccc(C(=O)NCC2CCC3(CC2)OOC2(CCCCC2)OO3)cc1` (stereo not given), the growth with NCI-H23 lung was -74.3% (active); in the experiment on NCI-H226 lung, -33% (active); in the experiment with NCI-H322M lung, 73.9%; in the experiment with HOP-62 NSCLC, -55.6% (active); with NCI-H460 lung, -41% (active); in the experiment on HOP-92 NSCLC, -74.1% (active). Moreover, the growth with NCI-H522 lung was 2.53% (active); in the experiment on A549/ATCC NSCLC, -61.1% (active); in the experiment on 786-0 renal it was -70.7% (active); with COLO 205 colon it was -49.5% (active).

In the case of `CCCCOc1ccc(C(N)Cc2ccccc2)cc1` (stereo not given), the growth is 104% in the experiment on NCI-H23 lung; 112% in the experiment on NCI-H226 lung; 92.4% with NCI-H322M lung; 107% in the experiment on HOP-62 NSCLC; 95.5% in the experiment with NCI-H460 lung; 41% in the experiment with HOP-92 NSCLC. Moreover, the growth in the experiment with NCI-H522 lung is 93%; in the experiment with A549/ATCC NSCLC, 90%; in the experiment with 786-0 renal, 75.3%; in the experiment with COLO 205 colon it was -43.2% (active).

`ClCCN(CCCl)c1ccc(-n2cnc3c(Cl)ncnc32)cc1`: the growth with NCI-H23 lung is -69% (active); with NCI-H226 lung, 97.5%; in the experiment on NCI-H322M lung, 58.7%; in the experiment on HOP-62 NSCLC, 87%; in the experiment on NCI-H460 lung, 47.8%; in the experiment on HOP-92 NSCLC, -1.92% (active). Further, the growth in the experiment with NCI-H522 lung was -76.9% (active); in the experiment on A549/ATCC NSCLC it was 85.2%; in the experiment on 786-0 renal it was 106%; in the experiment on COLO 205 colon it was 65.8%.

On to `O=C([O][Hg][CH2]C1OCCOC1[CH2][Hg][O]C(=O)c1ccccc1)c1ccccc1` (stereo not given), for which the growth in the experiment on NCI-H23 lung is 46.7%; in the experiment on NCI-H226 lung, 118%; in the experiment with NCI-H322M lung, 116%; in the experiment with HOP-62 NSCLC it was 98.6%; in the experiment on NCI-H460 lung, 117%; in the experiment on HOP-92 NSCLC, -88.3% (active). Also, the growth in the experiment with NCI-H522 lung was -64.1% (active); in the experiment with A549/ATCC NSCLC, 101%; with 786-0 renal it was 79.4%; in the experiment on COLO 205 colon, -64.7% (active).

Take `CCCCCN(CCCCC)CC(O)c1cc(Cl)ccc1OC` (stereo not given): the growth is 37.6% with NCI-H23 lung; 65.2% in the experiment on NCI-H226 lung; 62.2% with NCI-H322M lung; 4.36% (active) with HOP-62 NSCLC; 15.4% with NCI-H460 lung; -6.26% (active) in the experiment with HOP-92 NSCLC. Further, the growth is 21.4% with NCI-H522 lung, 42.2% in the experiment with A549/ATCC NSCLC, 24.7% in the experiment with 786-0 renal and 13.3% with COLO 205 colon.

On to `CCC(=O)Nc1ccc(Cl)c(Cl)c1`, for which the growth in the experiment with NCI-H23 lung is 96.5%; in the experiment with NCI-H226 lung, 102%; with NCI-H322M lung, 93.5%; with HOP-62 NSCLC, 93.7%; in the experiment with NCI-H460 lung it was 111%; in the experiment with HOP-92 NSCLC it was 76.8%. Also, the growth is 84.7% in the experiment on NCI-H522 lung, 92.5% in the experiment with A549/ATCC NSCLC, 91.1% with 786-0 renal and 107% in the experiment on COLO 205 colon.

Consider `C[C@]12CCc3sc(-c4cccc(F)c4)nc3C1=CC[C@@H]1[C@@H]2CC[C@]2(C)C(=O)CC[C@@H]12`, for which the growth with NCI-H23 lung is 62.7%; with NCI-H226 lung, 65.8%; with NCI-H322M lung it was 69.3%; in the experiment with HOP-62 NSCLC, 50.5%; in the experiment on NCI-H460 lung it was 53.9%; in the experiment with HOP-92 NSCLC it was 74.3%. In addition, the growth was -36.5% (active) in the experiment on NCI-H522 lung, 55% with A549/ATCC NSCLC, -10.1% (active) in the experiment with 786-0 renal and 44.5% with COLO 205 colon.

`CC(=O)[O][Hg][O]C(C)=O`: the growth was 98.4% in the experiment with NCI-H23 lung; 118% in the experiment with NCI-H226 lung; 89.6% in the experiment on NCI-H322M lung; 100% with HOP-62 NSCLC; 101% in the experiment with NCI-H460 lung; 142% in the experiment on HOP-92 NSCLC. For the same compound, the growth is -73.9% (active) with NCI-H522 lung, 103% with A549/ATCC NSCLC, 103% in the experiment on 786-0 renal and 88.5% with COLO 205 colon.

Turning to `CC(=O)Nc1ccc(NC(=O)c2ccc([As](O)O)cc2)cc1`, the growth with NCI-H23 lung was 103%; with NCI-H226 lung, 116%; with NCI-H322M lung it was 118%; with HOP-62 NSCLC, 131%; with NCI-H460 lung, 104%; in the experiment on HOP-92 NSCLC, 112%. Besides, the growth in the experiment on NCI-H522 lung is -2.06% (active); with A549/ATCC NSCLC it was 114%; in the experiment with 786-0 renal, 107%; in the experiment on COLO 205 colon it was 108%.

Regarding `COC(=O)[C@@]1(C)CC[C@]2(C)CC[C@]3(C)C4=CC=C5C(=CC(=O)C(O)=C5C)[C@]4(C)CC[C@@]3(C)[C@@H]2C1`, the growth in the experiment on NCI-H23 lung is -72.6% (active); in the experiment with NCI-H226 lung it was -59.1% (active); in the experiment with NCI-H322M lung, -95.3% (active); in the experiment with HOP-62 NSCLC, -90.6% (active); in the experiment on NCI-H460 lung, -83% (active); in the experiment with HOP-92 NSCLC it was -86.7% (active). Moreover, the growth in the experiment on NCI-H522 lung was -78.3% (active); with A549/ATCC NSCLC it was -92.9% (active); in the experiment with 786-0 renal it was -90% (active); in the experiment with COLO 205 colon it was -77.2% (active).

For `COC(=O)[C@@H](C)C[C@H](Cc1ccc(F)cc1)NC(=O)c1csc([C@@H](C[C@H](C(C)C)N(C)C(=O)[C@@H](NC(=O)[C@H]2CCCCN2C)C(C)C)OC(C)=O)n1`, the growth in the experiment with NCI-H23 lung is 35.2%; with NCI-H226 lung it was 27.3%; in the experiment with NCI-H322M lung, 38%; in the experiment with HOP-62 NSCLC, 6.77% (active); in the experiment with NCI-H460 lung it was 6.06% (active); in the experiment on HOP-92 NSCLC it was 26.7%. Also, the growth in the experiment with NCI-H522 lung was -13.9% (active); with A549/ATCC NSCLC, 16.6%; with 786-0 renal, 13.2%; in the experiment on COLO 205 colon, -68.8% (active).
